Source: PubChem (National Center for Advancing Translational Sciences (NCATS))
Pf Dd2 growth = blocks in vitro growth of P. falciparum Dd2; P. falciparum Dd2 growth, SYBR Green, 72 h; Potency, µM (series often up to 28.9 µM), without a hit: at the top dose activity, negative = inhibition, usual class: inhibitors; 4.3% of 120,000 active; AID 1347417; active = well fitted inhibition curve with a large enough effect;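 also: plate controls were DMSO vehicle for no effect and reference drug for full effect; nearly all actives have a fitted effect of over 65% in size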
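Infected erythrocytes (Dd2, 0.3% parasitemia, 2.5% hematocrit final) are added to compound in RPMI-1640/Albumax II medium, grown 72 h at 37C in low oxygen, then lysed with saponin/Triton-X containing SYBR Green and read by fluorescence.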
The depositor's hits bear a star; i = inactive; [ ] = another dose, or the depositor's remark. The entries come from a sample that favours hits as a whole. Potency is read from the fitted curve at half-maximal effect.

SMILES	Pf Dd2 growth
CCc1nc2c(c(-c3ccc(O)cc3)n1)CCN(Cc1ccccc1C(F)(F)F)CC2	1.8µM*
COc1ccc(CN2Cc3[nH]cnc3C[C@H]2c2nc(-c3ccc(C(F)(F)F)cc3)no2)cc1	-9%
COc1ccc(C(CNC(=O)c2oc3cc(C)c(Cl)cc3c2C)N2CCCCC2)cc1 (centres undefined)	1%
CNC(=O)[C@@H]1CN(C(=O)c2nn(C)c3ccccc23)C[C@H]1COC	-23%
CCN1CC2(CCC1=O)CCN(Cc1ccc(C(F)(F)F)c(F)c1)CC2	-8%
COc1ccc([C@H]2C[C@@H](O)[C@@H](O)[C@@H]2NC(=O)Nc2ccc(C(F)(F)F)cc2)cc1	3.2µM*
CCOc1ccc(CN2CCC(N(C(=O)CC)C3CCOCC3)CC2)cc1	i
O=C(O)C(c1cccc(O)c1)N1CCN(C2CCCCC2)C(=O)C1 (centres undefined)	-9%
Cc1ccc(Cn2c(SCc3ccc(C(=O)NC4CCCCC4)cc3)nc3ccncc32)cc1	11µM*
CSc1cccc(NC(=O)CCn2ccn3nc4c(c3c2=O)CCCC4)c1	25%
CC(C)n1cnnc1CNC(=O)[C@H]1CNC[C@H](C(=O)N2CCOCC2)C1	-16%
CN1C(=O)C(c2ccccc2)CC12CCN(C(=O)C1CCCC1)CC2 (centres undefined)	-2%
COc1ccccc1-c1nc2c(c(SCc3cccc(Cl)c3)n1)Cc1c(CO)cnc(C)c1O2	2.5µM*
COc1cccc(NC(=O)C2CCCN(c3ncnc4onc(C)c34)C2)c1 (centres undefined)	-20%
Cc1ccc(-c2noc([C@@H]3CCCN3C(=O)c3ccc(Cl)cc3)n2)cc1	16%
